# Laboratory results: PubChem BioAssay (NCATS)
# Values joined by “and” are separate entries in the source; they are usually repeats but may differ in a detail not shown here. Identical values can stand only once. Results filed as inconclusive are left out. A call without a number means that no potency is given here. Values without a mark were called inactive. Active and inactive are the calls of the source. Unless noted, the call rests on the fitted dose curve; in most records, active means well fitted curve in the direction sought with a large enough effect; inconclusive means small, poorly fitted or top-dose-only effect, or another doubt; inactive means no such curve, though single readings can be large; an effect the other way counts as inactive or inconclusive.
# Legend:
# [1] = Primary qHTS for small molecule stabilizers of the endoplasmic reticulum resident proteome: Secreted ER Calcium Modulated Protein (SERCaMP) assay (AID 1508630); further: potency means the concentration at half of the fitted maximal effect
# Method in brief: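 GLuc-SERCaMP-expressing SH-SY5Y cells, pretreated 16 h with compound, are challenged with thapsigargin to empty ER calcium stores; after 4 h, coelenterazine is added directly to the medium and luminescence is imaged.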
# [2] = A High-Content qHTS Against Drug Library for the Identification of Small Molecules that Inhibit DYT1 Early Onset Primary Dystonia-Associated Cell Pathology (AID 1645839; calls by dose curve; further: potency means the concentration at half of the fitted maximal effect)
# Method in brief: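 In this high-content image screen, delE TorsinA mislocalization in inducible Flp-In 293 cells is scored as %pathology, with cell count serving as the counterscreen. Compound exposure lasts 48 h under tetracycline induction in reduced-serum medium.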
# [3] = molecular target: Cytochrome P450 2D6 (Homo sapiens) (UniProt P10635); assay: Cytochrome P450 family 2 subfamily D member 6 (CYP2D6) small molecule antagonists: luciferase biochemical (cell-free) qHTS assay (AID 1645840; active means well fitted curve in the direction sought with a large enough effect in the repeat runs; an effect the other way counts as inactive or inconclusive; further: nearly all actives have a fitted effect of over 55% in size; further: potency means the concentration at half of the fitted maximal effect)
# Cytochrome P450 2D6 (Homo sapiens), sequence (P10635 whole entry, looked up): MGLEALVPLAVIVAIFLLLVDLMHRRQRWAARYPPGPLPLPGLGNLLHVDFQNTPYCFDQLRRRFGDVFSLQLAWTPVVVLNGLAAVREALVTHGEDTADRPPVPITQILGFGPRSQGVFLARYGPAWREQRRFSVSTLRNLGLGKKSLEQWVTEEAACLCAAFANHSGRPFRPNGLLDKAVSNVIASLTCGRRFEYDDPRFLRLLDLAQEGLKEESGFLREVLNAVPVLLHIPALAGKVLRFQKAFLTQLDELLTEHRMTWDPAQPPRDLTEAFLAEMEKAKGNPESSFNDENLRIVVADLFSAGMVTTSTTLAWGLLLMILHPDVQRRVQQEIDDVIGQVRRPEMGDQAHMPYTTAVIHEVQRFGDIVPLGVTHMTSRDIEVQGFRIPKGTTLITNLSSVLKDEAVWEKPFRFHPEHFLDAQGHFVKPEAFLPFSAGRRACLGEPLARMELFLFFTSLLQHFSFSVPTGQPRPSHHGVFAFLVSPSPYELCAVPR
# Method in brief: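 P450-Glo luminescent screen: recombinant CYP2D6 enzyme–proluciferin substrate mix preincubated with compound 10 min at room temperature, then NADPH regeneration added for 1 h at room temperature. Detection reagent added for 20 min; luciferin light read as relative luminescence units.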
# [4] = molecular target: Cytochrome P450 2C9 (Homo sapiens) (UniProt P11712); assay: Cytochrome P450 family 2 subfamily C member 9 (CYP2C9) small molecule antagonists: luciferase biochemical (cell-free) qHTS assay (AID 1645842; active means well fitted curve in the direction sought with a large enough effect in the repeat runs; an effect the other way counts as inactive or inconclusive; further: nearly all actives have a fitted effect of over 55% in size; further: potency means the concentration at half of the fitted maximal effect)
# Cytochrome P450 2C9 (Homo sapiens), sequence (P11712 whole entry, looked up): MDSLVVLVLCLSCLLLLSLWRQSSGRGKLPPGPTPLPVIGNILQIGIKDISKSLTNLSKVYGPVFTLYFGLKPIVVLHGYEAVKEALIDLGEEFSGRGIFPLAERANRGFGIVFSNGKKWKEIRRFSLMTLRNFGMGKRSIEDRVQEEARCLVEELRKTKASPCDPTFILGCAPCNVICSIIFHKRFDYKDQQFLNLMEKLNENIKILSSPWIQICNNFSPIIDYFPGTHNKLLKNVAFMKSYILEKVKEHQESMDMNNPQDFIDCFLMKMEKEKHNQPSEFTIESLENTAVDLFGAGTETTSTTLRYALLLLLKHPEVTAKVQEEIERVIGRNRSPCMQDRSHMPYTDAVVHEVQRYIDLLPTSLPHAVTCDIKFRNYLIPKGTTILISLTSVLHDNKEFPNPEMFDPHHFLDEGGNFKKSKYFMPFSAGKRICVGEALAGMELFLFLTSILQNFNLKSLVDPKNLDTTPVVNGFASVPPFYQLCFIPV
# Method in brief: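 Luminescence, after 20 min with luciferin detection reagent, reflected CYP2C9 turnover during a 1 h NADPH-driven reaction at 37C. Enzyme-substrate mix contained 0.4% bovine serum albumin and was preincubated with compound 10 min at room temperature.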
# [5] = Primary qHTS for inhibitors of nuclear receptor binding SET domain protein 2 (NSD2) in an isogenic RCH-ACV NSD2 p.E1099K mutant (9B) (AID 1645876); further: nearly all actives have a fitted effect of over 70% in size; further: potency means the concentration at half of the fitted maximal effect
# [6] = Primary qHTS for inhibitors of nuclear receptor binding SET domain protein 2 (NSD2) in an RCH-ACV wild type WT cells (2C) (AID 1645877); further: nearly all actives have a fitted effect of over 70% in size; further: potency means the concentration at half of the fitted maximal effect
# [7] = NCATS anti-infectives library activity on HEK293 viability as a counter-qHTS vs the C. elegans viability qHTS (AID 1745854);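 further: HEK293 cells exposed to compounds for 24 hr before the viability read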
# Method in brief: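 HEK293 cells (1,500/well) exposed 24 hr at 37C to 1:5 titrations, up to 41.7 uM final; counter-screen to a C. elegans viability qHTS. Viability by CellTiter-Glo luminescence after 10 min at room temperature; digitonin as control.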
# [8] = NCATS anti-infectives library activity on the primary C. elegans qHTS viability assay (AID 1745855; calls by dose curve); conditions: C. elegans worm area imaging, day 7; at 41.8 µM (top of the series) unless noted
# Method in brief: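 Viability read-out is GFP fluorescence of PE254-GFP-FLuc C. elegans, measured by laser cytometry (488 nm) at day 0, 3 and 7. Ten L1 worms per well were incubated 7 days at 21 °C with compounds and bacterial capsules in S medium.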
smiles,measurement,setting,value
Cc1c[nH]c2ccccc12,Potency,[1],inactive
same,Potency,[2],inactive
same,Potency,[3],inactive
same,Potency,[4],inactive
same,Potency,[5],inactive
same,Potency,[6],inactive
CCNC(=O)/C=C/c1cccc(Br)c1,Potency,[1],inactive
same,Potency,[2],inactive
same,Potency,[3],inactive
same,Potency,[4],inactive
same,Potency,[6],inactive
OC1C(O)C(O)C(O)C(O)C1O (stereo not drawn),Potency,[1],inactive
same,Potency,[2],inactive
same,Potency,[3],inactive
same,Potency,[4],inactive
same,Potency,[5],inactive
same,Potency,[6],inactive
OCCOCCN1CCN(C2=Nc3ccccc3Sc3ccccc32)CC1,Potency,[1],inactive
same,Potency,[2],inactive
same,Potency,[3],inactive
same,Potency,[4],inactive
same,Potency,[5],inactive
same,Potency,[6],inactive
CC(=O)Nc1ccc(OCC(O)CNC(C)C)cc1 (stereo not drawn),Potency,[1],inactive
same,Potency,[2],inactive
same,Potency,[3],inactive
same,Potency,[4],inactive
same,Potency,[5],inactive
same,Potency,[6],inactive
Cc1cc(-c2ccccc2)nnc1NCCN1CCOCC1,Potency,[1],inactive
same,Potency,[2],inactive
same,Potency,[3],4.9 µM (active)
same,Potency,[4],inactive
same,Potency,[5],inactive
same,Potency,[6],inactive
O=C(CCCN1CC=C(n2c(=O)[nH]c3ccccc32)CC1)c1ccc(F)cc1,Potency,[1],25.1 µM (active)
same,Potency,[2],inactive
same,Potency,[3],0.246 µM (active)
same,Potency,[4],inactive
same,Potency,[5],inactive
same,Potency,[6],inactive
COc1cc(C(=O)NCc2ccc(OCCN(C)C)cc2)cc(OC)c1OC,Potency,[1],inactive
same,Potency,[2],inactive
same,Potency,[3],inactive
same,Potency,[4],inactive
same,Potency,[5],inactive
same,Potency,[6],inactive
same,outcome,[7],inactive
Cc1cc(NS(=O)(=O)c2ccc(N)cc2)nc(C)n1,Potency,[1],inactive
same,Potency,[2],inactive
same,Potency,[3],inactive
same,Potency,[4],inactive
same,Potency,[5],inactive
same,Potency,[6],inactive
CN(C)CCC[C@@]1(c2ccc(F)cc2)OCc2cc(C#N)ccc21,Potency,[1],inactive
same,Potency,[2],inactive
same,Potency,[3],13.8 µM (active) and 12 µM (active)
same,Potency,[5],inactive
O=C(O)CCc1nc2ccccc2[nH]1,Potency,[1],inactive
same,Potency,[2],inactive
same,Potency,[3],inactive
same,Potency,[4],inactive
same,Potency,[5],inactive
same,Potency,[6],inactive
same,outcome,[7],inactive
same,outcome,[8],inactive
COP(=O)(OC)OC(c1ccc(Cl)cc1)P(=O)(OC)OC (stereo not drawn),Potency,[1],inactive
same,Potency,[2],inactive
same,Potency,[3],inactive
same,Potency,[4],inactive
same,Potency,[5],inactive
same,Potency,[6],inactive
CCOC(=O)[C@H](CCc1ccccc1)N[C@@H](C)C(=O)N1[C@H](C(=O)O)C[C@@H]2CCC[C@@H]21,Potency,[1],inactive
same,Potency,[2],inactive
same,Potency,[3],inactive
same,Potency,[4],inactive
same,Potency,[5],inactive
same,Potency,[6],inactive
CC(=O)O[C@]1(C(C)=O)CC[C@H]2[C@@H]3C=C(C)C4=CC(=O)CC[C@]4(C)[C@H]3CC[C@@]21C,Potency,[1],inactive
same,Potency,[2],inactive
same,Potency,[3],inactive
same,Potency,[4],12.3 µM (active)
same,Potency,[5],inactive
same,Potency,[6],inactive
same,outcome,[7],inactive
O=S(=O)(O)c1ccc(O)cc1,Potency,[1],inactive
same,Potency,[2],inactive
same,Potency,[3],inactive
same,Potency,[4],inactive
same,Potency,[5],inactive
same,Potency,[6],inactive
NC(N)=NN=C(/C=C/c1ccc([N+](=O)[O-])o1)/C=C/c1ccc([N+](=O)[O-])o1,Potency,[1],inactive
same,Potency,[2],1 µM (active)
same,Potency,[3],2.75 µM (active)
same,Potency,[4],15.5 µM (active)
same,Potency,[5],0.668 µM (active)
same,Potency,[6],0.531 µM (active)
CN(C)C(=O)Nc1ccc(Cl)c(Cl)c1,Potency,[1],inactive
same,Potency,[2],inactive
same,Potency,[3],inactive
same,Potency,[4],inactive
same,Potency,[5],inactive
same,Potency,[6],inactive
Cc1cccc(C)c1NC(=O)CN1CCCC1,Potency,[1],inactive
same,Potency,[2],inactive
same,Potency,[3],12.3 µM (active)
same,Potency,[4],inactive
same,Potency,[5],inactive
same,Potency,[6],inactive
NCCNC(=O)c1ccc(Cl)cn1,Potency,[1],inactive
same,Potency,[2],inactive
same,Potency,[3],inactive
same,Potency,[4],inactive
same,Potency,[5],inactive
same,Potency,[6],inactive
C#C[C@]1(O)CC[C@H]2[C@@H]3CCC4=CC(=O)CC[C@@H]4[C@H]3CC[C@@]21CC,Potency,[1],inactive
same,Potency,[2],inactive
same,Potency,[3],inactive
same,Potency,[4],12.3 µM (active)
same,Potency,[5],inactive
same,Potency,[6],inactive
CCCCCCCCCCCCCCCCO,Potency,[1],inactive
same,Potency,[2],inactive
same,Potency,[3],inactive
same,Potency,[4],inactive
same,Potency,[5],inactive
same,Potency,[6],inactive
CCCCC(CC)COC(=O)/C=C/c1ccc(OC)cc1 (stereo not drawn),Potency,[1],inactive
same,Potency,[2],inactive
same,Potency,[3],inactive
same,Potency,[4],9.77 µM (active)
same,Potency,[5],inactive
same,Potency,[6],inactive
O=C(O)CCNC(=O)c1ccccc1,Potency,[1],inactive
same,Potency,[2],inactive
same,Potency,[3],inactive
same,Potency,[4],inactive
same,Potency,[5],inactive
same,Potency,[6],inactive
N=C(N)N1CCc2ccccc2C1,"activity change, negative = inhibition",[1],-7.52% [at 3.88 µM]
same,"% pathology change, negative = correction",[2],0.596% [at 4.63 µM]
same,"activity change, negative = inhibition",[3],3.13% [at 4.83 µM]
same,"activity change, negative = inhibition",[4],12.1% [at 4.83 µM]
same,"activity change, negative = viability loss",[5],-4.68% [at 4.96 µM]
same,"activity change, negative = cell killing",[6],-10.2% [at 4.96 µM]
CCCCN1C[C@H](O)[C@@H](O)[C@H](O)[C@H]1CO,Potency,[1],inactive
same,Potency,[2],inactive
same,Potency,[3],inactive
same,Potency,[4],inactive
same,Potency,[5],inactive
same,Potency,[6],inactive
OC[C@H]1O[C@@H]2O[C@H]3[C@H](O)[C@@H](O)[C@@H](O[C@H]4[C@H](O)[C@@H](O)[C@@H](O[C@H]5[C@H](O)[C@@H](O)[C@@H](O[C@H]6[C@H](O)[C@@H](O)[C@@H](O[C@H]7[C@H](O)[C@@H](O)[C@@H](O[C@H]8[C@H](O)[C@@H](O)[C@@H](O[C@H]1[C@H](O)[C@H]2O)O[C@@H]8CO)O[C@@H]7CO)O[C@@H]6CO)O[C@@H]5CO)O[C@@H]4CO)O[C@@H]3CO,Potency,[1],inactive
same,Potency,[2],inactive
same,Potency,[3],inactive
same,Potency,[4],inactive
same,Potency,[5],inactive
same,Potency,[6],inactive
Clc1cccc(C(c2ccc3nc[nH]c3c2)n2ccnc2)c1 (stereo not drawn),Potency,[1],inactive
same,Potency,[2],inactive
same,Potency,[3],15.5 µM (active)
same,Potency,[4],7.76 µM (active)
same,Potency,[5],inactive
same,Potency,[6],inactive
